The structures appear in SMILES notation. Some of the results follow. Active and inactive are the calls of the source. How the calls were made is not given here.

A short description of the assay: V. cholerae lux activation without autoinducers – BH1578 luxS cqsA deficient, cherry-pick, plate reader, dose response (AID 602243). As to conditions: V. cholerae BH1578 lux reporter, luminescence, 6 h; series mostly up to 50 µM.
Consider `CCN(CC)c1nc(-c2ccccc2)cc(C(F)(F)F)c1C#N`, for which the result was inactive. For the molecule `CCOC(=O)C1(CCOc2ccccc2)CCN(Cc2cc(OC)cc(OC)c2)CC1`, the call was inactive. For the molecule `CCC(C)(C)n1nnnc1CN1CCN(c2nc3ccc(C)cc3cc2C#N)CC1`, the call was inactive. On to `CCN(CC(=O)NCc1ccc(Cl)cc1)C(=O)CSc1ccccc1`, for which the result was inactive. Regarding `CCc1cccc(C)c1N(C(=O)Cn1c(CO)nc2ccccc21)C(C)COC` (centres undefined), the call was inactive. The value for `COc1ccc(Cl)cc1NC(=O)COC(=O)c1ccc(Br)o1` was “inactive”; that for `CC1CN(C(=O)COC(=O)c2cccc(NS(=O)(=O)c3ccccc3)c2)CC(C)O1` (centres undefined) was “inactive”; that for `Cc1onc(-c2ccccc2)c1C(=O)N1CCOCC1` was “inactive”.

With `CC(=O)N1CCN(C(=O)c2cc(-c3ccc(Cl)s3)nc3ccccc23)CC1`, the molecule was called inactive. The value for `COc1ccc(Cl)cc1NC(=O)CN(C)C(=O)CNC(=O)C12CC3CC(CC(C3)C1)C2` was “inactive”; that for `O=C(CN1CCC(O)(c2cccc(C(F)(F)F)c2)CC1)NCCc1ccccc1` was “inactive”; that for `CC(C)CNC(=O)COC(=O)/C=C/c1ccco1` was “inactive”. `CCCn1nnnc1NCc1ccc(CC)cc1`: the call was inactive. As for `CCCn1nnnc1NCc1ccc(OC)cc1`, the molecule was called inactive.

(Values after PubChem BioAssay AID602243 (Broad Institute, 2012).)
